High-throughput results deposited in PubChem by Broad Institute.
miR122 inh = miR-122 suppressors via Renilla sensor increase, primary screen, cell-based, Huh7 psiCHECK-miR122, Renilla luciferase, single point; activation, % at 12.5 µM; AID 623901, 2012; 48 h; hit rate 0.14% among 340,000;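 active = mean activation of 30% or more, with every replicate also reaching 30%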;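 also: 0% = median of neutral control wells and 100% = median of positive control wells; higher luciferase signal means stronger suppression of miR-122 activity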
Active calls of the source: *. The entries come from a sample that favours hits as a whole.

SMILES	miR122 inh
CCCNC(=O)N(C)C[C@@H]1Oc2cc(C#CC(C)C)ccc2S(=O)(=O)N([C@H](C)CO)C[C@@H]1C	-9
CNC[C@H]1Oc2cc(C#C[C@H](C)O)ccc2S(=O)(=O)N([C@H](C)CO)C[C@@H]1C	-1
C[C@@H]1CN([C@@H](C)CO)C(=O)c2cc(C#C[C@@H](C)O)cnc2O[C@H]1CN(C)Cc1cncnc1	7
COCC#Cc1cnc2c(c1)C(=O)N([C@H](C)CO)C[C@H](C)[C@@H](CN(C)C(=O)Nc1ccc(OC)cc1)O2	2
C[C@H]1CN([C@@H](C)CO)C(=O)c2cc(-c3ccncc3)cnc2O[C@@H]1CN(C)C(=O)Cc1ccccn1	-2
C=CCNC(=S)NNC(=O)c1cccn(Cc2ccc(Cl)c(Cl)c2)c1=O	71*
COCC(=O)N(C)C[C@H]1Oc2cc(-c3ccccc3)ccc2S(=O)(=O)N([C@@H](C)CO)C[C@@H]1C	-13
CCC(=O)N(C)C[C@H]1Oc2cc(C#C[C@H](C)O)ccc2S(=O)(=O)N([C@@H](C)CO)C[C@H]1C	7
COCC(=O)N(C)C[C@@H]1Oc2cc(-c3ccccc3)ccc2S(=O)(=O)N([C@@H](C)CO)C[C@@H]1C	3
C[C@H]1CN([C@@H](C)CO)C(=O)c2cc(C#CCc3ccccc3)cnc2O[C@@H]1CN(C)Cc1ccccn1	1
C[C@H](CO)N1C[C@H](C)[C@H](CN(C)S(C)(=O)=O)Oc2ncc(-c3cccnc3)cc2C1=O	-7
Cc1nn(Cc2ccccc2Cl)c2sc(C(=O)OC3CCCC3=O)cc12 (stereo not drawn)	36*
C[C@@H]1CN([C@H](C)CO)C(=O)c2cc(-c3ccccc3)cnc2O[C@H]1CN(C)C(=O)Nc1ccc2c(c1)OCO2	-5
O=C(c1ccccc1)N1C[C@H]2[C@@H](c3ccccc31)[C@@H](CO)N2C(=O)c1cccc(F)c1	-100
C[C@@H]1CN([C@H](C)CO)S(=O)(=O)c2ccc(C#Cc3ccncc3)cc2O[C@@H]1CN(C)C(=O)c1ccncc1	15
C[C@H](CO)N1C[C@H](C)[C@@H](CN(C)C(=O)C2CCOCC2)Oc2cc(C#Cc3ccncc3)ccc2S1(=O)=O	34*
CN1C(=O)c2cc(NC(=O)Cc3ccccc3)ccc2OC[C@@H]2O[C@@H](CC(=O)NCc3ccc(Cl)cc3)CC[C@@H]21	-233
COCC(=O)N(C)C[C@H]1Oc2ncc(/C=C/c3ccccc3)cc2C(=O)N([C@H](C)CO)C[C@H]1C	3
COc1ccc(Cn2c(SCc3ccccc3C)nc3cc(OC)c(OC)cc3c2=N)cc1	62*
COCC(=O)N(C)C[C@@H]1Oc2ncc(/C=C/c3ccccc3)cc2C(=O)N([C@H](C)CO)C[C@H]1C	-1
CCC(=O)N(C)C[C@@H]1Oc2cc(C#Cc3cccnc3)ccc2S(=O)(=O)N([C@@H](C)CO)C[C@H]1C	-8
CO[C@@H]1CN(C)C(=O)c2cc(NC(=O)c3ccc(F)cc3)ccc2OC[C@@H](C)N(C)C[C@H]1C	-3
CN1c2ccc(-c3cccc(F)c3)cc2[C@H]2[C@H](CCN2S(=O)(=O)c2cccc(F)c2)[C@H]1CO	-90
CO[C@@H]1CN(C)C(=O)c2cc(NS(=O)(=O)c3ccccc3)ccc2OC[C@@H](C)N(C)C[C@H]1C	-1
COCC(=O)Nc1ccc2c(c1)C(=O)N(C)[C@H]1CC[C@@H](CC(=O)O)O[C@H]1CO2	-262
SMILES	miR122 inh
C[C@H](CO)N1C[C@H](C)[C@@H](CN(C)Cc2cccc(C(=O)O)c2)Oc2ncc(/C=C/c3ccccc3)cc2C1=O	1
C[C@@H]1CN([C@@H](C)CO)C(=O)c2cc(C#Cc3ccccc3F)cnc2O[C@@H]1CN(C)C(=O)Cc1ccncc1	3
C[C@H]1CN([C@@H](C)CO)S(=O)(=O)c2ccc(C#Cc3ccncc3)cc2O[C@H]1CN(C)C(=O)c1ccncc1	7
C[C@@H]1CN([C@H](C)CO)S(=O)(=O)c2ccc(-c3ccc(F)cc3)cc2O[C@H]1CN(C)C(=O)C1CCOCC1	-12
C[C@H]1CN([C@@H](C)CO)C(=O)c2cc(/C=C/c3ccccc3)cnc2O[C@@H]1CN(C)C(=O)C1CCC1	5
COCC(=O)N(C)C[C@@H]1Oc2cc(-c3cncnc3)ccc2S(=O)(=O)N([C@H](C)CO)C[C@H]1C	-3
CC(C)c1ccc(NC(=O)C[C@H]2CC[C@H]3[C@@H](COc4ccc(NC(=O)Nc5ccc(F)c(F)c5)cc4C(=O)N3C)O2)cc1	45*
O=C1CC(Sc2nnnn2-c2ccccc2)C(=O)N1c1cccc(Cl)c1 (stereo not drawn)	52*
CCC(=O)Nc1ccc2c(c1)OC[C@@H](C)NC[C@@H](C)[C@H](OC)CN(C)C2=O	4
CN1C(=O)c2cc(NC(=O)Cc3ccccc3)ccc2OC[C@@H]2O[C@H](CC(=O)NCC3CC3)CC[C@@H]21	-233
CCC(=O)N(C)C[C@H]1Oc2cc(-c3cccnc3)ccc2S(=O)(=O)N([C@@H](C)CO)C[C@H]1C	2
CC(=O)Oc1ccc2c(c1)C(=O)c1ccccc1CO2	35*
C[C@@H]1CN([C@@H](C)CO)C(=O)c2cc(/C=C/c3ccccc3)cnc2O[C@H]1CN(C)S(=O)(=O)c1ccc(F)cc1	3
CCCN1C[C@@H](C)[C@H](OC)CN(C)C(=O)c2ccc(NS(C)(=O)=O)cc2OC[C@@H]1C	-1
C[C@@H]1CN([C@H](C)CO)C(=O)c2cc(C#CCc3ccccc3)cnc2O[C@H]1CN(C)Cc1cccc(C(=O)O)c1	2
CCS(=O)(=O)Nc1ccc2c(c1)C(=O)N(C)C[C@@H](OC)[C@H](C)CN[C@H](C)CO2	1
COc1cc(-c2nnc3sc(C4CCCCC4)nn23)cc(OC)c1OC	32*
CCCC(=O)Nc1ccc2c(c1)C(=O)N(C)C[C@H](OC)[C@H](C)CN[C@@H](C)CO2	3
Cc1ccc(-c2cnc3c(c2)C(=O)N([C@H](C)CO)C[C@H](C)[C@H](CN(C)C(=O)c2ccncc2)O3)cc1	-3
COC(=O)C1=C(C)N=C2SC(C#N)=C(N)N2C1c1cc(OC)c(OC)c(OC)c1 (stereo not drawn)	38*
C[C@@H]1CN([C@H](C)CO)C(=O)c2cc(-c3ccc(C(=O)N(C)C)cc3)cnc2O[C@H]1CN(C)Cc1ccc(C(=O)O)cc1	0
CCOC(=O)c1ccc(-n2ccnc2)c(NC(=O)c2cccc(Br)c2)c1	-128
COc1ccc(C#Cc2cnc3c(c2)C(=O)N([C@@H](C)CO)C[C@H](C)[C@@H](CN(C)CC2CCCC2)O3)cc1	-6
CN1C(=O)c2cc(NC(=O)c3cccc(F)c3)ccc2OC[C@H]2O[C@H](CC(=O)N3CCc4ccccc4C3)CC[C@H]21	37*
CC(C)CC#Cc1ccc2c(c1)O[C@@H](CN(C)C(=O)C1CCOCC1)[C@H](C)CN([C@H](C)CO)S2(=O)=O	-6
CCC(=O)N(C)C[C@@H]1Oc2ncc(C#CC3(O)CCCC3)cc2C(=O)N([C@@H](C)CO)C[C@H]1C	-8
N#Cc1cccc(NC(=O)Nc2cccs2)c1	36*
Cc1ccc(-c2ccc3c(c2)O[C@@H](CN(C)Cc2cccc(C(=O)O)c2)[C@H](C)CN([C@@H](C)CO)S3(=O)=O)cc1	2
COc1ccc(C#Cc2ccc3c(c2)O[C@H](CN(C)C(=O)NC2CCCCC2)[C@@H](C)CN([C@H](C)CO)S3(=O)=O)cc1	-27
CCC(=O)Nc1ccc2c(c1)C(=O)N(C)C[C@H](OC)[C@H](C)CN(C(C)=O)[C@H](C)CO2	2
